About 83,000 compounds went through this panel and 20% of them were active in at least one assay; those are over-represented in the sample as a whole.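 Assay: single dose, 48 h. Readout: percent growth (0 = no net growth; negative = cell death). Active: <10.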 Calls of active or inactive are those of the source.

The subject of the assay is A498 renal. The experiment in a line: NCI-60 one-dose screen, 48 h (100 = growth as untreated, 0 = no growth, -100 = all killed). The conditions noted are these: 10 µM.
Take `Cc1ccc2c(c1)C(=O)/C(=C/c1c[nH]c3ccccc13)S2`: the growth was 127% (inactive).
Then `COc1cccc(O)c1/C=C1\SCc2cc3c(OC)cccc3[o+]c21`, with 141% (inactive).
Then `COc1cc(C2CC(c3ccc(Oc4ccc(Cl)cc4)cc3)=NN2c2nc(-c3ccc(Cl)cc3)c(C#N)c(N3CCOCC3)n2)cc(OC)c1OC` (centres undefined), with 114% (inactive); and `O=C(Nc1ccc(OCC(=O)c2ccc(Cl)cc2)cc1)Nc1ccc(Cl)c(C(F)(F)F)c1`, with 0.685% (active); and `Cc1ccc2sc3c(c2c1)Oc1nc[nH]c(=O)c1C3c1cccc(F)c1` (centres undefined), with 129% (inactive).
On to `Cc1cc(N=C2NC(=O)/C(=C/c3cc(C(C)(C)C)c(O)c(C(C)(C)C)c3)S2)n[nH]1`, for which the growth is -8.54% (active).
Then `COc1ccc(C2c3sc4ccc(C)cc4c3Oc3nc[nH]c(=O)c32)cc1` (centres undefined), with 119% (inactive); and `COc1cccc(C(=O)CSc2nc(-c3ccc(OCc4ccccc4)c(OC)c3)c(C#N)c(=O)[nH]2)c1`, with 95.4% (inactive); and `Cc1ccc(COc2ccc(NC(=O)Nc3ccc(Cl)c(C(F)(F)F)c3)cc2)cc1`, with 82.6% (inactive).
`CC(C)(C)c1cc(/C=C2\S/C(=N/c3ncn[nH]3)NC2=O)cc(C(C)(C)C)c1O`: the growth is 32.8% (inactive).
Then `Cn1cc(/C=C(/SS/C(=C/c2cn(C)c3cccc(C(=O)O)c23)C(=O)O)C(=O)O)c2c(C(=O)O)cccc21`, with 109% (inactive).
Then `COc1ccc(C(=O)COc2ccc(NC(=O)Nc3ccccc3)cc2)cc1`, with 104% (inactive).
Then `CCn1c(SCC(=O)Nc2ccc(-c3nc4ccccc4[nH]3)cc2)nc2ccccc2c1=O`, with -75% (active); and `O=C(Nc1ccc(OCc2ccc(F)cc2)cc1)Nc1ccc(Cl)c(C(F)(F)F)c1`, with -9.28% (active).
For `O=C(CC(=O)Nc1ccc(Oc2ncnc3scc(Nc4n[nH]c(=S)s4)c23)cc1)Nc1ccc(Br)cc1`, the growth was 121% (inactive).
Then `COc1ccc(C(=O)COc2ccc(NC(=O)Nc3ccc(Cl)c(C(F)(F)F)c3)cc2)cc1`, with 60.8% (inactive); and `O=C(Nc1ccc(Oc2ncnc3scc(Nc4n[nH]c(=S)s4)c23)cc1)C1(C(=O)Nc2cccc(C(F)(F)F)c2)CC1`, with 122% (inactive); and `O=C1NC(=S)S/C1=C\c1cn(-c2ccccc2)nc1-c1ccc([N+](=O)[O-])cc1`, with -2.74% (active).
Then `O=C(CSc1nc2ccccc2c(=O)n1-c1ccc(Cl)cc1)Nc1ccc(-c2nc3ccc([N+](=O)[O-])cc3[nH]2)cc1`, with 81.7% (inactive).

These data come from PubChem BioAssay (NCI).
